This passage reports binding signal results from article PMC7862700, “An all-to-all approach to the identification of sequence-specific readers for epigenetic DNA modifications on cytosine”.

Test in all cases: DAPPL (digital affinity profiling via proximity ligation, sequencing); 10 mM Tris-HCl pH 7.5, 50 mM NaCl, 1 mM DTT, 4% glycerol, room temperature, 30 min; GST-TFs on glutathione beads, 16-mer random dsDNA library, 0.1% formaldehyde crosslink after washing; high values mean tight binding
For one assay, the target named is T1, FEV (Homo sapiens, UniProt Q99581 1-238).
T1 sequence: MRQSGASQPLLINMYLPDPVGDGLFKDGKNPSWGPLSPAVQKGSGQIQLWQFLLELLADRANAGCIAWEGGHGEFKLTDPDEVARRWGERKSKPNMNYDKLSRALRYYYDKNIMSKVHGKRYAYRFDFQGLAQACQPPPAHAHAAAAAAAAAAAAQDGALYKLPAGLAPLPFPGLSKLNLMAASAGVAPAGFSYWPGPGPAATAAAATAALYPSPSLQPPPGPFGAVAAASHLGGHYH
The settings on record: protein: recombinant; tags: N-terminal GST; dsDNA, one strand shown. A digest of the protocol:
(§1)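 Yeast served to express human transcription factors as GST fusions, which were then captured on glutathione beads and labelled with DNA barcodes. Pooled with a tag-only sample, they were incubated with 200 nmole of a 16-mer random double-stranded DNA library for 30 min at room temperature in Tris/NaCl/DTT/glycerol buffer, washed, crosslinked with 0.1% formaldehyde, ligated by proximity, amplified by PCR and sequenced. Dividing each hexamer's read frequency for a factor by its frequency for the tag-only sample gives the binding signal.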

In a further assay the target is ETV5 (Homo sapiens, UniProt P41161 1-510). The settings on record: protein: recombinant; tags: N-terminal GST; dsDNA, one strand shown. Summed up: as §1
For another assay, the target named is HSF1 (Homo sapiens, UniProt Q00613 1-529). The settings on record: protein: recombinant; tags: N-terminal GST; chain copies: 3; dsDNA, one strand shown. A digest of the protocol: as §1
The target in another assay is T2, SPIC (Homo sapiens, UniProt Q8N5J4 1-248).
T2 sequence: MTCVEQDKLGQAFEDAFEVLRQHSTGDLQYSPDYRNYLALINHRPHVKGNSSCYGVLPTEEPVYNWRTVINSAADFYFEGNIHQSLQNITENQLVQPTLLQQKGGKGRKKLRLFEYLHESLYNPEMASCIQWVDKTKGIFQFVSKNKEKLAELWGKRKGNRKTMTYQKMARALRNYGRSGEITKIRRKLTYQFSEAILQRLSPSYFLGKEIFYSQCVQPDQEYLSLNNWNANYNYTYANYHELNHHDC
The settings on record: protein: recombinant; tags: N-terminal GST; dsDNA, one strand shown. A digest of the protocol:
as §1

The target of another assay is ELF4 (Homo sapiens, UniProt Q99607 1-663). The settings on record: protein: recombinant; tags: N-terminal GST; dsDNA, one strand shown. A digest of the protocol:
as §1

For another assay, the target named is T3, ELK4 (Homo sapiens, UniProt P28324-2 1-405).
T3 sequence: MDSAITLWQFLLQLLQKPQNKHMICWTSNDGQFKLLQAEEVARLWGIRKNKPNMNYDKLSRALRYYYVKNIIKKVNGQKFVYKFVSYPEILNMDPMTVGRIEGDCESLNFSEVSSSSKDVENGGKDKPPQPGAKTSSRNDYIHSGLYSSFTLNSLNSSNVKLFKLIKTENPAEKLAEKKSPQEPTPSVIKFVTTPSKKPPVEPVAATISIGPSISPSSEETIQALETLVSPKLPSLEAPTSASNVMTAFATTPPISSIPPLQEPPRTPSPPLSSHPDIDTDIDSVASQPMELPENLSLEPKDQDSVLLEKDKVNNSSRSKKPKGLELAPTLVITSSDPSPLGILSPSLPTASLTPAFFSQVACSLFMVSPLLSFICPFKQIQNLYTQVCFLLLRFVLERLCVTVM
The settings on record: protein: recombinant; tags: N-terminal GST; dsDNA, one strand shown. A digest of the protocol:
as §1

For another assay, the target named is T4, ETV2 (Homo sapiens, UniProt O00321 1-342).
T4 sequence: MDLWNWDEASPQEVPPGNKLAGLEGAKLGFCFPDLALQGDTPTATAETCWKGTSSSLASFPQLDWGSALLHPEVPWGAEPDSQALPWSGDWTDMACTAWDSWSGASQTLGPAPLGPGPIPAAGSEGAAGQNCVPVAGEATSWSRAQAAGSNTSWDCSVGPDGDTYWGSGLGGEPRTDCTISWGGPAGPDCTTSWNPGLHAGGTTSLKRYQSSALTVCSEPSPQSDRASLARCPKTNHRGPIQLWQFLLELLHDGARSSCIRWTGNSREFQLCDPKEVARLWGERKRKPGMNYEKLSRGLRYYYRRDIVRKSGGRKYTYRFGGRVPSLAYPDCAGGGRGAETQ
The settings on record: protein: recombinant; tags: N-terminal GST; dsDNA, one strand shown. A digest of the protocol:
as §1

The target in another assay is T5, ELF3 (Homo sapiens, UniProt P78545 1-371).
T5 sequence: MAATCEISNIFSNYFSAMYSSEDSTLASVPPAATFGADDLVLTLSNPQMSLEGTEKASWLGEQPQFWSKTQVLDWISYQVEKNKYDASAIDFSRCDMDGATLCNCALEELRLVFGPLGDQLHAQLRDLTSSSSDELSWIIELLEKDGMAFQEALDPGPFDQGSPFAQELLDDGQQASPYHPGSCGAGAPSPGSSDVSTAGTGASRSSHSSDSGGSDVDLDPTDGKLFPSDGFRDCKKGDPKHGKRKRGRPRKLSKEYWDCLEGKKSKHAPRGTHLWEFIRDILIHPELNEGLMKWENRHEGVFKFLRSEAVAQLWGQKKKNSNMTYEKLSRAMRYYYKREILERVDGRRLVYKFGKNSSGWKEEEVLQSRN
The settings on record: protein: recombinant; tags: N-terminal GST; dsDNA, one strand shown. A digest of the protocol:
as §1

A further assay concerns the target CRX (Homo sapiens, UniProt O43186 1-299). The settings on record: protein: recombinant; tags: N-terminal GST; dsDNA, one strand shown. Summed up: as §1
The target of a further assay is ETV1 (Homo sapiens, UniProt P50549 1-477). The settings on record: protein: recombinant; tags: N-terminal GST; dsDNA, one strand shown. A digest of the protocol: as §1
The target of another assay is T6, ERF (Homo sapiens, UniProt P50548 1-548).
T6 sequence: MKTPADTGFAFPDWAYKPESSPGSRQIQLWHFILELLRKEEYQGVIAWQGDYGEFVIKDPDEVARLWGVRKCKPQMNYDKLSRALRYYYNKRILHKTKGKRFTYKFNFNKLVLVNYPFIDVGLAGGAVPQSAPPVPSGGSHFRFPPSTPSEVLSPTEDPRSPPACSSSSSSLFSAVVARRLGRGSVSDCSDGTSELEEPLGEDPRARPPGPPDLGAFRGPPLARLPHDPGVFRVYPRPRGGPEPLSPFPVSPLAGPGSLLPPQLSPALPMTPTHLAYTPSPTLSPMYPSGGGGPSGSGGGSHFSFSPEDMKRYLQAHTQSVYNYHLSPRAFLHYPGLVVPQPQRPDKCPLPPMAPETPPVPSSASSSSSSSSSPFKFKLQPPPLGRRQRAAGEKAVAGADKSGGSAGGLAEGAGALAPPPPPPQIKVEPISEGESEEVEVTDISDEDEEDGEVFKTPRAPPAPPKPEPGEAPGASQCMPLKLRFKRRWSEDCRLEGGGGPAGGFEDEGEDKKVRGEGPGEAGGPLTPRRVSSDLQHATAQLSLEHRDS
The settings on record: protein: recombinant; tags: N-terminal GST; dsDNA, one strand shown. Summed up: as §1

For the next assay, the target named is T7, ETV3L (Homo sapiens, UniProt Q6ZN32 1-361).
T7 sequence: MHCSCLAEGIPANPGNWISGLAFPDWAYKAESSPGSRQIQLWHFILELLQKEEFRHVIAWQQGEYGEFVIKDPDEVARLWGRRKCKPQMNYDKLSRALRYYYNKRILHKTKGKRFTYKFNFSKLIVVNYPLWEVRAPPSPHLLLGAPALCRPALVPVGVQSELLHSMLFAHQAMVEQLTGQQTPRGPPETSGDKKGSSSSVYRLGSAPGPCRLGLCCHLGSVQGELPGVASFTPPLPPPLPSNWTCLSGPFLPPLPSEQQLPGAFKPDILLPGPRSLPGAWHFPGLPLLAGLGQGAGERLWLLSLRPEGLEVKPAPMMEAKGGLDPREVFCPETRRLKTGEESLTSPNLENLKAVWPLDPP
The settings on record: protein: recombinant; tags: N-terminal GST; dsDNA, one strand shown. A digest of the protocol:
as §1

The next assay concerns the target T8, ETS2 (Homo sapiens, UniProt P15036 1-469).
T8 sequence: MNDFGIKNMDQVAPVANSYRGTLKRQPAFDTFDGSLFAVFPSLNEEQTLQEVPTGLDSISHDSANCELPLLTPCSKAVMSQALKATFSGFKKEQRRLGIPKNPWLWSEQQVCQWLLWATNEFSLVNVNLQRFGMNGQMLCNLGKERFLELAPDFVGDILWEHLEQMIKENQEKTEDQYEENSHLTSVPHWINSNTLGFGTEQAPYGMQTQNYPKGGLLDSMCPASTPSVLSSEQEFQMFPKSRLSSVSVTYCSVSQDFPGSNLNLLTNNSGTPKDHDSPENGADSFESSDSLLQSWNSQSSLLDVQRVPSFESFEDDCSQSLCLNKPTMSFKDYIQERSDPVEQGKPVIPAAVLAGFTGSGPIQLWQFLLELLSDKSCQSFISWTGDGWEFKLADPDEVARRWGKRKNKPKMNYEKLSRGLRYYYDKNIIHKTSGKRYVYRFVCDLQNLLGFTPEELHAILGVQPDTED
The settings on record: protein: recombinant; tags: N-terminal GST; dsDNA, one strand shown. Summed up:
as §1

Another assay concerns the target T9, SPDEF (Homo sapiens, UniProt O95238 1-335).
T9 sequence: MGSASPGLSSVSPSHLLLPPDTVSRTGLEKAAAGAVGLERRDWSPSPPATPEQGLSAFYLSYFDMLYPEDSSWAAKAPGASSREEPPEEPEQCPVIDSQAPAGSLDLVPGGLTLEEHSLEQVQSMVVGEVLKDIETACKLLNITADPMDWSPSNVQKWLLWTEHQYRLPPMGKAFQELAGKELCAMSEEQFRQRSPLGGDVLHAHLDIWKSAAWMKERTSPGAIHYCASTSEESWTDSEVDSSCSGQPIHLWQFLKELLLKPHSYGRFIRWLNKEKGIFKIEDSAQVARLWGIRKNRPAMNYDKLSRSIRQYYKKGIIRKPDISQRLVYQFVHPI
The settings on record: protein: recombinant; tags: N-terminal GST; dsDNA, one strand shown. A digest of the protocol:
as §1

Another assay deals with T10, ETV7 (Homo sapiens, UniProt Q9Y603 1-341).
T10 sequence: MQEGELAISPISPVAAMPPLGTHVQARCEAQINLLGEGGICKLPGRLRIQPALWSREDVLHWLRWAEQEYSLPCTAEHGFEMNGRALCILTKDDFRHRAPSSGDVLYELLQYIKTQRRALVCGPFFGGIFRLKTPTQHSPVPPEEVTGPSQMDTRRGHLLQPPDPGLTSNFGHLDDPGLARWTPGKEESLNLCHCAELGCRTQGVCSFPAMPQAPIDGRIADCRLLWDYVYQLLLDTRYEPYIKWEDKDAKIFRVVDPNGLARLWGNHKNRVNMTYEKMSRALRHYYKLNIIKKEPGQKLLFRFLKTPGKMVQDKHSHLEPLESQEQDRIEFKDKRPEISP
The settings on record: protein: recombinant; tags: N-terminal GST; dsDNA, one strand shown. Summed up:
as §1

Another assay has as its target T11, ELF5 (Homo sapiens, UniProt Q9UKW6-2 1-255).
T11 sequence: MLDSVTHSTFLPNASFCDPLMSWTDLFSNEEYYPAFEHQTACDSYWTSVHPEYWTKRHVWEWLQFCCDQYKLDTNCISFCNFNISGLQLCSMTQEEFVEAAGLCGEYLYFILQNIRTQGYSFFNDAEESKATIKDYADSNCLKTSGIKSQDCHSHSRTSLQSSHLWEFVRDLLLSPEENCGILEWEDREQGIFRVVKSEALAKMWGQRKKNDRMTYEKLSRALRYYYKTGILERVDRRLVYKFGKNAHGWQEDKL
The settings on record: protein: recombinant; tags: N-terminal GST; dsDNA, one strand shown. Summed up: as §1

A further assay has as its target T12, ETV3 (Homo sapiens, UniProt P41162-2 1-143).
T12 sequence: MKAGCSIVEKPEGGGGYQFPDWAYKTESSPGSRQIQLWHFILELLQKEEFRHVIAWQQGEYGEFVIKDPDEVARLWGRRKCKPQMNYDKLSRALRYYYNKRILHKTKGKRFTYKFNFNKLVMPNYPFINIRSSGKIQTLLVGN
The settings on record: protein: recombinant; tags: N-terminal GST; dsDNA, one strand shown. A digest of the protocol:
as §1

The next assay concerns the target ETV6 (Homo sapiens, UniProt P41212 1-452). The settings on record: protein: recombinant; tags: N-terminal GST; dsDNA, one strand shown. Summed up: as §1

Sequence of ETV6 (P41212 whole entry): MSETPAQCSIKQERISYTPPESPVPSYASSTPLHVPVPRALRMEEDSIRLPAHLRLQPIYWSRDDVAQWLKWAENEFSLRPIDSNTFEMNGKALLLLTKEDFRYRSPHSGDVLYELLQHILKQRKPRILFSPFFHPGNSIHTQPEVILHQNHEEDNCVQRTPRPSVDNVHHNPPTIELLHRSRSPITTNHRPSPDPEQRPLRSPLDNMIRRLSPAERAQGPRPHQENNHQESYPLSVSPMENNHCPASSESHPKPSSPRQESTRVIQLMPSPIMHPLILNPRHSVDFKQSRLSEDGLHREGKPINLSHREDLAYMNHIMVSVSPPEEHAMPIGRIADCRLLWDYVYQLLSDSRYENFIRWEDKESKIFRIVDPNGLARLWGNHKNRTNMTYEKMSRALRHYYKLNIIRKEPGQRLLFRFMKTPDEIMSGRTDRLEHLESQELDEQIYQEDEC
Sequence of ELF4 (Q99607 whole entry): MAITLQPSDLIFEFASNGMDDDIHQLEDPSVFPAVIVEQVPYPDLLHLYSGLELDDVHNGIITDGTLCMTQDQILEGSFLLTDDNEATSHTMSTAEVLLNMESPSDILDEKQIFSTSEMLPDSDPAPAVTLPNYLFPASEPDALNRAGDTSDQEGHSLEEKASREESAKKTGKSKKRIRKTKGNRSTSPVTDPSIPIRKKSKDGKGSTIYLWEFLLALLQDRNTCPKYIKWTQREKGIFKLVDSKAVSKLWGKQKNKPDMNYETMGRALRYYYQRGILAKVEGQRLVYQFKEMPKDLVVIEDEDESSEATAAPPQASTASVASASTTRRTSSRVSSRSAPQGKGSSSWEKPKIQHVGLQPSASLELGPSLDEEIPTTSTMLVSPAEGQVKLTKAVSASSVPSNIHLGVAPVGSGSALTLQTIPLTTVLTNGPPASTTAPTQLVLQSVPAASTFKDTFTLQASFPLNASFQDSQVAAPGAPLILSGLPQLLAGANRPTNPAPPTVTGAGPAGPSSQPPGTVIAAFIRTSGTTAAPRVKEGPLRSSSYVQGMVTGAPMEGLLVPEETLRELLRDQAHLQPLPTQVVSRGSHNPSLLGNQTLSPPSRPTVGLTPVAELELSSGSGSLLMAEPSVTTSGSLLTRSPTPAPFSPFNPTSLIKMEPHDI
Sequence of ETV1 (P50549 whole entry): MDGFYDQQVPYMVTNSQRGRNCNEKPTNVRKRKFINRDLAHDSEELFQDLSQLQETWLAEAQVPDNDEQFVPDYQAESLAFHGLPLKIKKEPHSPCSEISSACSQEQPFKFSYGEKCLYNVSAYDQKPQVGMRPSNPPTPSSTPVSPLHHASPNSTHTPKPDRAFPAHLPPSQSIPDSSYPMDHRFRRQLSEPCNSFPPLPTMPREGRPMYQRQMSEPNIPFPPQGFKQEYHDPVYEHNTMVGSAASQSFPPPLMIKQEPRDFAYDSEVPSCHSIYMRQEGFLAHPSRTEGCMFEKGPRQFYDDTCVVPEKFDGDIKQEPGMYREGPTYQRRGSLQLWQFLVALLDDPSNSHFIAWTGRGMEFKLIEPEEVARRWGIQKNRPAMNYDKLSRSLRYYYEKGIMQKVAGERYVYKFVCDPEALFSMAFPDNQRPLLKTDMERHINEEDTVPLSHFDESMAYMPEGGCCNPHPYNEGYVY
Sequence of ETV5 (P41161 whole entry): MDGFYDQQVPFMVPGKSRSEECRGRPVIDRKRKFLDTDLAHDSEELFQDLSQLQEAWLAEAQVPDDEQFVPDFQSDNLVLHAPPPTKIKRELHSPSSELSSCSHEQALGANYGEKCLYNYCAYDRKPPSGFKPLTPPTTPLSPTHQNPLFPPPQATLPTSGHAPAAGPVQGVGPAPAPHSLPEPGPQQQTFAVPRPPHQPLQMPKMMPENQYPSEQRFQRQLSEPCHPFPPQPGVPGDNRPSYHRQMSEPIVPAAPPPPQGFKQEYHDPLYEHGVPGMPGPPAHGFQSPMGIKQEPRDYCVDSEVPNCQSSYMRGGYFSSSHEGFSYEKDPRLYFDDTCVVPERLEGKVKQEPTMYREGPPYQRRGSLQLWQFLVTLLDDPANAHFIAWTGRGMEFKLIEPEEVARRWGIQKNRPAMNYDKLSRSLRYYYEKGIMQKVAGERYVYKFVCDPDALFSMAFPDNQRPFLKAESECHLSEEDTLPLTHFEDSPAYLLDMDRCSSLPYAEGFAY
Sequence of CRX (O43186 whole entry): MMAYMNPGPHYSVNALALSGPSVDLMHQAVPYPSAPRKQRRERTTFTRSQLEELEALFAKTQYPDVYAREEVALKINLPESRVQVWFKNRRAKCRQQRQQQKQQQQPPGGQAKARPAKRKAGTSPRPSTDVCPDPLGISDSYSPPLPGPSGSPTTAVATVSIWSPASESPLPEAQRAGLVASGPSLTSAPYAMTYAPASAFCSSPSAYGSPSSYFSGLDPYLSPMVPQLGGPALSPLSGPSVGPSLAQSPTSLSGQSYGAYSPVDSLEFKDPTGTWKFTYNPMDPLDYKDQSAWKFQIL
Sequence of HSF1 (Q00613 whole entry): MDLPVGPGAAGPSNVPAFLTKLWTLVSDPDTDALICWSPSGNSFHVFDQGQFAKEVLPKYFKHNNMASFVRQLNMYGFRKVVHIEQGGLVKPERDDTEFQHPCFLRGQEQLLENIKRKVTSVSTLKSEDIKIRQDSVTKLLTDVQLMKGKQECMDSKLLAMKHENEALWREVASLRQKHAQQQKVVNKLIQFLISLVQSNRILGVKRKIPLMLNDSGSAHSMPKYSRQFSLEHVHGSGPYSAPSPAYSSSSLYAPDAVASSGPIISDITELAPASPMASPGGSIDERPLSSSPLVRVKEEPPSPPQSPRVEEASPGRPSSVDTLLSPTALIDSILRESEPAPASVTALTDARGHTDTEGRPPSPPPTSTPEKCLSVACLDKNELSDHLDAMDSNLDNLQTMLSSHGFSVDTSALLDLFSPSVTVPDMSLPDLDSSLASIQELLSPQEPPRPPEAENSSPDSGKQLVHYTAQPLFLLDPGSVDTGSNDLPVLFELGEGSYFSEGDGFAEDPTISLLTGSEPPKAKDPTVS

On to TTAGCT, for which the binding signal with FEV is 1.2 fold enrichment (6-mer frequency, TF over GST control); with ETV5 it was 1.2 fold enrichment (6-mer frequency, TF over GST control); in the assay with HSF1, 1.82 fold enrichment (6-mer frequency, TF over GST control); in the assay with SPIC it was 1.16 fold enrichment (6-mer frequency, TF over GST control); in the assay with ELF4, 1.28 fold enrichment (6-mer frequency, TF over GST control); with ELK4, 1.24 fold enrichment (6-mer frequency, TF over GST control). The binding signal with ETV2 was 1.28 fold enrichment (6-mer frequency, TF over GST control); with ELF3, 1.18 fold enrichment (6-mer frequency, TF over GST control); with CRX it was 2.63 fold enrichment (6-mer frequency, TF over GST control); with ETV1, 1.2 fold enrichment (6-mer frequency, TF over GST control); with ERF, 1.2 fold enrichment (6-mer frequency, TF over GST control); with ETV3L it was 1.16 fold enrichment (6-mer frequency, TF over GST control). Besides, the binding signal in the assay with ETS2 was 1.26 fold enrichment (6-mer frequency, TF over GST control); with SPDEF, 1.08 fold enrichment (6-mer frequency, TF over GST control); in the assay with ETV7, 1.17 fold enrichment (6-mer frequency, TF over GST control); with ELF5, 1.13 fold enrichment (6-mer frequency, TF over GST control); in the assay with ETV3, 1.19 fold enrichment (6-mer frequency, TF over GST control); with ETV6 it was 1.26 fold enrichment (6-mer frequency, TF over GST control).
